This note sets out measurements from PubChem BioAssay (NCATS).

Records with an inconclusive call do not appear. Where a call stands in place of a potency, no number is given. Activity calls are given as the source filed them. Calls follow the shape of the dose curve; as a rule, active = well fitted curve in the direction sought with a large enough effect; inconclusive = small, poorly fitted or top-dose-only effect, or another doubt; inactive = no such curve, though single readings can be large; an effect the other way counts as inactive or inconclusive. Where a SMILES comes first, the peptide text is derived from it. [ ]: non-standard residue; d: D form. pGlu = O=C1CC[C@@H](C(=O)O)N1; Thz = O=C(O)[C@@H]1CSCN1

Test [1] has as its system Zika virus NS2B-NS3 protease (unlinked complex). The experiment in a line: Primary screen GU Rhodamine qHTS for Zika virus inhibitors: Unlinked NS2B-NS3 protease assay (AID 1347159). Also: nearly all actives have a fitted effect of over 60% in size. Also: potency is read from the fitted curve at half-maximal effect. The essentials:
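Noncovalent NS2B hydrophilic domain–NS3 protease domain complex (25 nM) preincubated 15 min at room temperature with compounds (up to 114 microM) in 10 mM Tris-HCl pH 8.0, 0.01% Tween 20; 1.5 microM Rhodamine110 substrate added, fluorescence change over 15 min fitted to Hill equation.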

Test [2] has as its system Zika virus NS2B-NS3 protease (linked construct). As to the kind of experiment: Primary screen NINDS Rhodamine qHTS for Zika virus inhibitors (AID 1347160). Also: nearly all actives have a fitted effect of over 55% in size. Also: potency is read from the fitted curve at half-maximal effect. The essentials: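 Purified linked NS2B-NS3 protease (NS2B hydrophilic domain joined to NS3 protease by flexible linker), 25 nM in 10 mM Tris-HCl pH 8.0, 0.01% Tween 20. Compounds titrated, 15 min preincubation at room temperature; 1.5 microM Rhodamine110 substrate, FITC fluorescence change over 15 min.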
Background: qHTS replaces the single test concentration by a dilution series.

Test [3] relates to Zika virus NS2B-NS3 protease. The experiment in a line: Primary screen GU AMC qHTS for Zika virus inhibitors (AID 1347154). Also: nearly all actives have a fitted effect of over 70% in size. The essentials: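 Unlinked Zika NS2B hydrophilic domain–NS3 protease complex at 25 nM in 10 mM Tris-HCl pH 8.0, 0.01% Tween 20, with an AMC peptide substrate. Fluorescence change (340/450 nm) over 15 min at room temperature, normalized to controls, fitted to 4-parameter Hill.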

Test [4] in a line: ZIKV-mCherry secondary qHTS for Zika virus inhibitors (AID 1347158). Also: top concentration of the series differs between compounds. A digest of the protocol:
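Vero cells, 5,000/well, plated overnight at 37 °C, then compound added and infected with recombinant ZIKV-mCherry at MOI 1 for 48-72 h. PFA-fixed, Hoechst nuclear stain, high-content imaging; cells with mCherry intensity above 450 RFU scored infected, reported as percent infection.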

As for `COc1cc(/C=C/C(=O)N2CCN(CC(=O)N3CCCC3)CC2)cc(OC)c1OC`, the Potency result in test [1] and in test [2] was “inactive” in each case. For the compound `O=C(O)[C@H](CC(=O)N1C[C@H]2CCCC[C@H]2C1)Cc1ccccc1`, the Potency entry in test [2] was “inactive”.

Consider `O=c1cc(-c2ccccc2)oc2ccccc12`, for which the Potency entry in test [3] is “inactive”. On the same count and under the same terms, to `O=c1[nH]c2ccccc2n1CCCN1CCN(C(c2ccccc2)c2ccccc2)CC1` belongs “inactive”. Take `CCNC(=O)[C@H]1O[C@@H](n2cnc3c(N)nc(NCCc4ccc(CCC(=O)O)cc4)nc32)[C@H](O)[C@@H]1O`: the Potency result in test [1] and in test [2] was “inactive” throughout. For `NC(=O)C(c1ccccc1)(c1ccccc1)[C@@H]1CCN(CCc2ccc3c(c2)CCO3)C1`, the Potency entry in test [3] was “inactive”. As to `CN1[C@@H]2CC[C@H]1CC(OC(c1ccccc1)c1ccccc1)C2` (some centres undefined), the Potency result in test [1] and in test [2] was “inactive” each time.

Regarding `CC(=O)O[C@H]1C[C@@]2(C)[C@@H](C[C@@H](O)[C@H]3[C@@]4(C)CC[C@@H](O)[C@@H](C)[C@@H]4CC[C@@]32C)/C1=C(\CCC=C(C)C)C(=O)O`, the Potency entry in test [1] and in test [2] was “inactive” in each case. Take `COc1cc(CNC(=O)CCCC/C=C/C(C)C)ccc1O`: the Potency entry in test [3], in test [1] and in test [2] was “inactive” each time. On to `CC(C(=O)O)c1ccc2c(c1)[nH]c1ccc(Cl)cc12` (centres undefined), for which, in test [3], the Potency entry is “inactive”. Besides, the Potency in test [1] is 35.5 µM (active). For the compound `CC1(C)[C@@H](O[C@H]2O[C@H](C(=O)O)[C@@H](O)[C@H](O)[C@H]2O[C@@H]2O[C@H](C(=O)O)[C@@H](O)[C@H](O)[C@H]2O)CC[C@]2(C)[C@H]3C(=O)C=C4[C@@H]5C[C@@](C)(C(=O)O)CC[C@]5(C)CC[C@@]4(C)[C@]3(C)CC[C@@H]12`, the Potency entry in test [2] was “inactive”. As to `S=c1[nH]c2ccccc2s1`, the Potency entry in test [3] was “inactive”.

Turning to `CCCCCCCCCCCCOCCO`, in test [3], the Potency result was “inactive”. Turning to `O=C1CC[C@@H](C(=O)N2CSC[C@H]2C(=O)O)N1` ([pGlu]-[Thz]-OH), the Potency result in test [1] and in test [2] was “inactive” throughout. In the case of `c1ccc(CCNc2nc(-c3ccccc3)cs2)cc1`, the Potency result in test [3] is “inactive”.

With `CC1(C)S[C@@H]2[C@H](NC(=O)[C@H](NC(=O)N3CCN(S(C)(=O)=O)C3=O)c3ccccc3)C(=O)N2[C@H]1C(=O)O`, the Potency entry in test [1] and in test [2] was “inactive” each time. On to `Cc1ccc2c(n1)Oc1ccc(C(C)C(=O)OCC(=O)N(C)C)cc1C2` (centres undefined), for which the Potency entry in test [3], in test [1] and in test [2] was “inactive” in each case. As for `CC(=O)c1ccc(OCC(=O)N2CCCCC2)cc1`, the Potency entry in test [3], in test [1] and in test [2] was “inactive” throughout. Consider `CN(C)[C@@H]1C(=O)C(C(=O)NCN2CCCC2)=C(O)[C@@]2(O)C(=O)C3=C(O)c4c(O)cccc4[C@@](C)(O)C3C[C@@H]12` (some centres undefined), for which, in test [3], the Potency entry is “inactive”. The result in test [4] was inactive.

As to `COC(=O)[C@H]1[C@H]2C[C@@H]3c4[nH]c5cc(OC)ccc5c4CCN3C[C@H]2C[C@@H](OC(=O)/C=C/c2cc(OC)c(OC)c(OC)c2)[C@@H]1OC`, the Potency result in test [1] and in test [2] was “inactive” each time. `C/C(=N\O)c1ccc(OCC(=O)N2CCCCC2)cc1`: the Potency entry in test [3], in test [1] and in test [2] was “inactive” throughout.

As to `COC(=O)C1=C(C)NC(C)=C(C(=O)OCC(C)C)C1c1ccccc1[N+](=O)[O-]` (centres undefined), the Potency result in test [3] is “inactive”. Still for that read-out and setting: under `CCCCCCCCCCCC(=O)[O][Sn]([CH2]CCC)([CH2]CCC)[O]C(=O)CCCCCCCCCCC` stands “inactive”.

In the case of `O=C(O)c1cc(O)c(O)c(O)c1`, the Potency entry in test [3] was “inactive”. For the same compound, the Potency in test [2] is 49.3 µM (active).

For `Cc1onc(-c2c(F)cccc2Cl)c1C(=O)N[C@@H]1C(=O)N2[C@@H]1SC(C)(C)[C@@H]2C(=O)O`, the Potency result in test [1] and in test [2] was “inactive” each time. On to `O=C(O)c1cc([N+](=O)[O-])ccc1NCCCc1ccccc1`, for which, in test [3], the Potency result is “inactive”. On to `CC1(C)S[C@@H]2[C@H](NC(=O)[C@H](N)c3ccc(O)cc3)C(=O)N2[C@H]1C(=O)O`, for which the Potency entry in test [1] and in test [2] was “inactive” throughout. Turning to `CN1[C@@H]2CC[C@H]1CC(OC(=O)C(CO)c1ccccc1)C2` (some centres undefined), the Potency result in test [1] and in test [2] was “inactive” throughout. For the compound `O=C(O)Cc1cccc(-c2cc(CCCCCCc3ccc(O[C@H]4O[C@H](CO)[C@@H](O)[C@H](O)[C@@H]4O)c(-c4cccc(CC(=O)O)c4)c3)ccc2O[C@H]2O[C@H](CO)[C@@H](O)[C@H](O)[C@@H]2O)c1`, the activity change, negative = inhibition in test [3] was 1.91% [at 0.59 µM] (inactive); in test [1] it was 17.6% [at 1.28 µM] (inactive); in test [2], 11.1% [at 0.684 µM] (inactive). Regarding `C[C@H](O)[C@H](O)[C@H]1CNc2nc(N)[nH]c(=O)c2N1`, the Potency entry in test [1] and in test [2] was “inactive” throughout.

Take `CC1(C)[C@@H](O)CC[C@]2(C)[C@H]3C(=O)C=C4[C@@H]5C[C@@](C)(C(=O)O)CC[C@]5(C)CC[C@@]4(C)[C@]3(C)CC[C@@H]12`: the Potency in test [1] was 17.8 µM (active); in test [2], 14.1 µM (active). Regarding `CCCCCCCC/C=C/C(=O)O`, in test [3], the Potency entry is “inactive”. The same measure, in the same setting: to `O=C(O)Cc1ccc(-c2ccccc2)cc1` belongs “inactive”. Still for that read-out and setting: under `C[N+]1(C)[C@@H]2CC(OC(=O)[C@H](CO)c3ccccc3)C[C@H]1[C@@H]1O[C@@H]12` (some centres undefined) stands “inactive”. On to `CC(=O)SCC(CC(=O)c1ccc(C)cc1)C(=O)O` (centres undefined), for which the Potency result in test [3], in test [1] and in test [2] was “inactive” throughout.

With `COc1ccc(/C=C/C(=O)Nc2ccccc2C(=O)O)cc1OC`, the Potency result in test [1] and in test [2] was “inactive” in each case.
